Results: the supplement of paper PMC12350171
Where a name gives a salt, the structure may show the parent alone.

Legend:
Conditions in all cases: 20 µM
[1] = test system: Haemophilus parainfluenzae; test: growth AUC normalised to DMSO control (fraction of control); higher = less growth inhibition, active = hit call of the paper
In short: (§1)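 For the AUC endpoint, growth curves were integrated by the trapezoidal rule up to the exponential-to-stationary transition and normalised to DMSO controls on the same plate. The curves came from OD578 readings taken hourly for 24 h, in three biological replicates. Pathogens had been passaged anaerobically twice and inoculated at an OD578 of 0.01 into pre-reduced mGAM plates carrying 20 μM compound and 1% DMSO, sealed with breathable membranes. Medium for Haemophilus parainfluenzae also contained hemin and NAD.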

[2] = test system: Salmonella enterica typhimurium; test: as above
In short: as §1

Shigella flexneri = test: as above
In short: as §1

Vibrio cholerae = test: as above
In short: as §1

[3] = test system: Yersinia pseudotuberculosis; test: as above
In short: as §1

P. vulgatus RND KO = test: growth AUC normalised to DMSO control (median) (fraction of control); higher = less growth inhibition, active = hit call of the paper
In short: (§2)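 Area under the growth curve, calculated by the trapezoidal rule up to entry into stationary phase, was normalised to vehicle wells on the same plate. Strains had been passaged twice overnight without oxygen and then grown in mGAM in 96-well plates from OD578 0.01, each with an approved-drug library compound at 20 μM in 1% DMSO. OD578 was read hourly over 24 h in an anaerobic incubator, and the median of three biological replicates is given.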

P. vulgatus WT = test: as above
In short: as §2

[4] = test system: S. enterica typhimurium WT; test: as above
In short: as §2

[5] = test system: S. enterica typhimurium tolC KO; test: as above
In short: as §2

Measured: growth AUC normalised to DMSO control
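Wherever growth AUC normalised to DMSO control (median) is given: active when median AUC fell below 0.1.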

CCCC(C)(COC(N)=O)COC(=O)NC(C)C (stereo unspecified) [Carisoprodol]
inactive: [1] 0.843 | [2] 1 | Shigella flexneri 0.977 | Vibrio cholerae 0.948 | [3] 1 | P. vulgatus RND KO 1 | P. vulgatus WT 1.02 | [4] 1 | [5] 0.979

CC(=O)OC1CN2CCC1CC2 (stereo unspecified) [Aceclidine hydrochloride]
inactive: [1] 1.02 | [2] 1 | Shigella flexneri 1.01 | Vibrio cholerae 1.03 | [3] 0.994 | P. vulgatus RND KO 0.994 | P. vulgatus WT 1.03 | [4] 1.01 | [5] 0.999

CN1[C@@H]2CC[C@H]1C[C@@H](OC(=O)[C@H](CO)c1ccccc1)C2 [(L) Hyoscyamine]
inactive: [1] 0.945 | [2] 0.983 | Shigella flexneri 1.04 | Vibrio cholerae 1.05 | [3] 1.01 | P. vulgatus RND KO 1 | P. vulgatus WT 1 | [4] 1.01 | [5] 1

CC(=O)OCC1=C(C(=O)O)N2C(=O)[C@@H](N)[C@H]2SC1 [Cephalosporanic acid, 7-amino]
active: P. vulgatus RND KO 0.0227 | P. vulgatus WT 0.0158
inactive: [1] 0.942 | [2] 0.999 | Shigella flexneri 0.987 | Vibrio cholerae 0.968 | [3] 0.99 | [4] 1 | [5] 0.983

Oc1cc(Cl)ccc1Oc1ccc(Cl)cc1Cl [Triclosan]
active: [1] 0.0433 | [2] 0.00977 | Shigella flexneri 0.0073 | Vibrio cholerae 0.184 | [4] 0.00521 | [5] 0.00694
inactive: [3] 0.911 | P. vulgatus RND KO 0.462 | P. vulgatus WT 0.357

CCNCC(O)c1cccc(O)c1 (stereo unspecified) [Etilefrine hydrochloride]
inactive: [1] 0.987 | [2] 0.976 | Shigella flexneri 0.987 | Vibrio cholerae 0.995 | [3] 0.979 | P. vulgatus RND KO 0.997 | P. vulgatus WT 0.995 | [4] 0.993 | [5] 1

C[N+]12CCC(CC1)C(OC(=O)C(O)(c1ccccc1)c1ccccc1)C2 (stereo unspecified) [Clidinium bromide]
inactive: [1] 0.998 | [2] 0.969 | Shigella flexneri 0.975 | Vibrio cholerae 0.99 | [3] 0.999 | P. vulgatus RND KO 1.03 | P. vulgatus WT 0.999 | [4] 1.02 | [5] 0.997

CC(CCc1ccccc1)NC(C)C(O)c1ccc(O)cc1 (stereo unspecified) [Nylidrin]
inactive: [1] 0.988 | [2] 0.987 | Shigella flexneri 0.994 | Vibrio cholerae 0.983 | [3] 0.993 | P. vulgatus RND KO 1 | P. vulgatus WT 0.998 | [4] 1 | [5] 0.991

CNC(C)(C)Cc1ccccc1 [Mephentermine hemisulfate]
inactive: [1] 1.09 | [2] 1.03 | Shigella flexneri 1.03 | Vibrio cholerae 1.06 | [3] 0.977 | P. vulgatus RND KO 1.03 | P. vulgatus WT 1.08 | [4] 1 | [5] 0.994

Fc1ccc(C(OCCN2CCN(CCCc3ccccc3)CC2)c2ccc(F)cc2)cc1
inactive: [1] 0.991 | [2] 1 | Shigella flexneri 0.998 | Vibrio cholerae 0.944 | [3] 0.995 | P. vulgatus RND KO 0.994 | P. vulgatus WT 0.966 | [4] 0.999 | [5] 0.914

N[C@@H]1C[C@H]1c1ccccc1 [Tranylcypromine hydrochloride]
inactive: [1] 1.04 | [2] 0.999 | Shigella flexneri 1 | Vibrio cholerae 1.01 | [3] 0.959 | P. vulgatus RND KO 1.01 | P. vulgatus WT 1.05 | [4] 1.01 | [5] 1

NCCCNCCSP(=O)(O)O [Amifostine]
inactive: [1] 1.02 | [2] 1.02 | Shigella flexneri 0.99 | Vibrio cholerae 1.01 | [3] 0.992 | P. vulgatus RND KO 1.02 | P. vulgatus WT 1.07 | [4] 1.02 | [5] 1.01

COc1ccc2c(c1)[C@]13CCCC[C@@H]1[C@H](C2)N(C)CC3 [Dextromethorphan hydrobromide monohydrate]
inactive: [1] 1.02 | [2] 0.982 | Shigella flexneri 0.988 | Vibrio cholerae 0.955 | [3] 0.97 | P. vulgatus RND KO 1.02 | P. vulgatus WT 1 | [4] 0.995 | [5] 0.985

CC(NC(C)(C)C)C(=O)c1cccc(Cl)c1 (stereo unspecified) [Bupropion hydrochloride]
inactive: [1] 1.01 | [2] 1 | Shigella flexneri 1.05 | Vibrio cholerae 1.05 | [3] 1.01 | P. vulgatus RND KO 1.03 | P. vulgatus WT 1.03 | [4] 0.996 | [5] 1
